# PubChem BioAssay AID1445 (SRMLSC, 2008)
# Out of some 220,000 compounds screened, about 910 (0.41%) were called active. Only a selection was taken, and actives are over-represented in it overall. Measured potencies and affinities stand elsewhere. Unmarked numbers belong to inactive results.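 Rule for the calls: active = primary inhibition above the hit cutoff, then over 50% inhibition at one or more dose response concentrations (cut at about 23% in these data, passing the limit was not always enough); inconclusive = conflicting primary data, or primary hits not chosen for dose response; inactive = low primary inhibition, or under 50% at every dose.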
# Target: Aminopeptidase N (Plasmodium falciparum (isolate 3D7)) (UniProt O96935)
# Assay: malaria alanyl aminopeptidase activity blockers – biochemical, fluorogenic H-Leu-NHMec substrate, 1536-well (AID 1445);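 note: plate controls were DMSO full reaction for no effect and no enzyme background for full effect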
# Conditions: recombinant M1AAP, H-Leu-NHMec fluorogenic kinetic assay
# [1] = at 30 µM, hits give high values unless noted
# Sequence of Aminopeptidase N (Plasmodium falciparum (isolate 3D7)) (O96935 whole entry, looked up): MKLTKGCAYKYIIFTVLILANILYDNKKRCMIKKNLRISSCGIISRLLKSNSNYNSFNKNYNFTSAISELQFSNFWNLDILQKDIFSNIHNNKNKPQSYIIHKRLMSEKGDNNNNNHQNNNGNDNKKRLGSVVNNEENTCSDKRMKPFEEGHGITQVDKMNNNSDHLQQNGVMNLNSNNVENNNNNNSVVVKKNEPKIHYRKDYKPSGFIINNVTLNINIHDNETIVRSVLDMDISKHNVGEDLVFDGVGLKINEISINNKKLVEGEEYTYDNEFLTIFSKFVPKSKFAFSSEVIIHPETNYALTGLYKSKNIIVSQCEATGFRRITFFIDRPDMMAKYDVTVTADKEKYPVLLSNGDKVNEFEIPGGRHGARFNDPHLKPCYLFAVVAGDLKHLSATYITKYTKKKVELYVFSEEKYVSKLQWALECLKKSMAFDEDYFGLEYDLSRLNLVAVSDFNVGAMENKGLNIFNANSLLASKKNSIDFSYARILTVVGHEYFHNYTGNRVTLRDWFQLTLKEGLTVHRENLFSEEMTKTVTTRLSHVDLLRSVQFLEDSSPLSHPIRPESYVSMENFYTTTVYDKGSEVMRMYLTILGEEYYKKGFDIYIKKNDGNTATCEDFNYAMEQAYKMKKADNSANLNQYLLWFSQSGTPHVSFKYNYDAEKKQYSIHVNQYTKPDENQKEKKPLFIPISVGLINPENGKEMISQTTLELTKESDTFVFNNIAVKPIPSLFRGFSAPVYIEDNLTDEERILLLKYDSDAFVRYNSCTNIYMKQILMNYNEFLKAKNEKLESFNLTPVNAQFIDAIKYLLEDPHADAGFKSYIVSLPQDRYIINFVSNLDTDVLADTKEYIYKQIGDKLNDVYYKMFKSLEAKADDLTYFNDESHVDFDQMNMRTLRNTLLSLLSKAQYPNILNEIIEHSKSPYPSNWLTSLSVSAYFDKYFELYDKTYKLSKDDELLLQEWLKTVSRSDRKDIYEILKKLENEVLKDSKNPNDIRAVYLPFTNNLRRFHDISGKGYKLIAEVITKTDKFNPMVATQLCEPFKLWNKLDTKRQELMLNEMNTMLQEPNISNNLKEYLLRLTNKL
smiles,measurement,setting,value
CSc1ccc(/C=C/c2ccc3cccc(O)c3n2)cc1,inhibition,[1],8.1%
COC(=O)c1ccc(/C=C/c2ccc3cccc(OC)c3n2)cc1,inhibition,[1],20.2%
O=C(COc1ccc(F)cc1)N(c1ccccn1)C1CCCCC1,inhibition,[1],2.11%
COc1ccc(N2C(=O)C3CCCN3C2c2cccc(OC)c2OC)cc1 (stereo unspecified),inhibition,[1],3.05%
CCN(CC)CC(O)Cn1c(-c2ccccc2Cl)nc2ccccc21 (stereo unspecified),inhibition,[1],3.4%
Cc1ccc(CN2CCN(/N=C/c3ccc(C(F)(F)F)cc3)CC2)cc1,inhibition,[1],5.42%
C#CCCOC(=O)N1C2=NC(C(=O)OC)=C(C(=O)OC)[C@@H]3N(Cc4ccccc4)c4ccccc4[C@]23C[C@H]1C(=O)OC,inhibition,[1],8.52%
C#CCCOC(=O)N1C2=NC(C(=O)OC)=C(C(=O)OC)[C@@H]3N(C)c4ccccc4[C@]23C[C@H]1C(=O)OC,inhibition,[1],3.66%
COC(C[C@H](O)CC(=O)[C@H](C)OCc1ccccc1)OC,inhibition,[1],1.19%
COC(=O)c1sc2nc(-c3ccccc3)c3c(c2c1N)CCCC3,inhibition,[1],0.85%
COc1ccc(CN(C)C(=S)Nc2ccc(OC(F)F)cc2)cc1,inhibition,[1],-1.27%
O=C1CCCc2nc3nc4ccccc4n3cc21,inhibition,[1],-2.88%
CCOc1ccc(-n2c(=S)sc3c(=O)[nH]c(SCC(=O)NC(C)CC)nc32)cc1 (stereo unspecified),inhibition,[1],11.5%
CCOC(=O)CC(=O)CSc1nc2c(sc(=S)n2-c2ccccc2)c(=O)[nH]1,inhibition,[1],21.4%
CCOc1ccc(-n2c(=S)sc3c(=O)[nH]c(SCC(=O)NCC4CCCO4)nc32)cc1 (stereo unspecified),inhibition,[1],18.3%
CCOc1ccc(-n2c(=S)sc3c(=O)[nH]c(SCC(=O)NCc4ccco4)nc32)cc1,inhibition,"at 30 µM, hits give high values",29.8% (active)
same,inhibition,at 100 µM (top of the series),46.1%
CCOC(=O)CSc1nc2c(sc(=S)n2-c2ccc(OCC)cc2)c(=O)[nH]1,inhibition,[1],13.9%
CCN(CC)C(=O)CSc1nc2c(sc(=S)n2-c2ccccc2)c(=O)[nH]1,inhibition,[1],5.01%
CC1CCN(C(=O)CSc2nc(N)cc(N)n2)CC1,inhibition,[1],-2.52%
CCOc1ccc2c(c1)c1nnc(SCC(=O)N3CCC(C)CC3)nc1n2C,inhibition,[1],7.57%
CCOC(=O)CSc1nc2c(sc(=S)n2-c2ccccc2)c(=O)[nH]1,inhibition,[1],7.91%
CCCc1ccc(OCC(=O)NNC(=O)c2cccnc2)cc1,inhibition,[1],-2.33%
Cc1cc(C(F)(F)F)nc(Nc2nc(C)c3ccccc3n2)n1,inhibition,[1],10.9%
COc1cc2ccc(=O)oc2cc1OCC(O)C(C)(C)O (stereo unspecified),inhibition,[1],14.1%
COc1cccc(/C=N/Nc2nc3ccccc3n3cnnc23)c1,inhibition,[1],0.89%
CCOC(=O)c1cc(-c2ccccc2)n(CCC(=O)N2CCN(c3ccc(OC)cc3)CC2)c1C,inhibition,[1],5.67%
Cc1cc(C)n(/N=C/c2c[nH]c3ccccc23)c(=O)c1C#N,inhibition,[1],5.27%
CCc1ccc(NC(=O)CSc2nc3ccsc3c(=O)n2CCCCCC(=O)O)cc1,inhibition,[1],-11.3%
COc1cc(NC(C)=O)ccc1-c1cc2ccccc2oc1=O,inhibition,[1],4%
COc1ccc(NC(=O)C2CCC(=O)N2)cc1 (stereo unspecified),inhibition,[1],3.48%
COc1ccc(C(C(=O)NC(C)(C)C)N(C(=O)CNC(=O)c2cccs2)c2ccc(C)cc2)cc1OC (stereo unspecified),inhibition,[1],-2.96%
O=C(COC(=O)c1ccc(Cl)nc1)Nc1ccc(S(=O)(=O)N2CCCC2)cc1,inhibition,[1],9.72%
Nc1ccc(C23CC4CC(CC(C4)C2)C3)cc1,inhibition,[1],1.15%
CC(=O)c1cnc2c(-c3ccc(Cl)cc3)cnn2c1C,inhibition,[1],-0.05%
CCOC(=O)c1cnc2c(-c3ccc(Cl)cc3)cnn2c1C,inhibition,[1],-12.2%
CC(C)(C)C(=O)NC(=S)Nc1ccc(F)cc1,inhibition,[1],4.15%
O=c1cc(-c2ccc(F)cc2F)[nH]c2ccccc12,inhibition,[1],-3.62%
O=c1cc(CSc2ccc(S(=O)(=O)N3CCCCC3)cn2)nc2sccn12,inhibition,[1],24.1% (active)
O=c1cc(CSc2nnc(COc3ccccc3Cl)o2)nc2sccn12,inhibition,[1],25.3% (active)
CC(C)NC(=O)CSc1nnc(COc2ccccc2Cl)o1,inhibition,[1],8.56%
O=c1cc(CN2CCN(S(=O)(=O)c3ccccc3)CC2)nc2sccn12,inhibition,[1],-0.76%
O=c1cc(CSc2nc3cc(Cl)ccc3o2)nc2sccn12,inhibition,[1],4.21%
O=c1cc(CN2CCN(S(=O)(=O)c3ccc4ccccc4c3)CC2)nc2sccn12,inhibition,[1],-6.82%
CN(C)CCCNS(=O)(=O)c1cc(Cl)c(Cl)cc1Cl,inhibition,[1],0.71%
C#CCOC(=O)Nc1ccc(OCC(F)(F)F)nc1,inhibition,[1],-3.37%
O=C(O)Cc1cc(C(=O)Nc2ccc(Br)cc2)sc1-c1ccccc1,inhibition,[1],8.41%
COc1ccc([N+](=O)[O-])cc1NC(=O)C(C)OC(=O)c1cccnc1 (stereo unspecified),inhibition,[1],-3.23%
CC(C)[C@H](NC(=O)c1ccc(Cl)c([N+](=O)[O-])c1)C(=O)NCc1ccc(F)cc1,inhibition,[1],3.78%
Cc1cc(NC(=O)c2ccco2)ncc1NC(=O)Cc1ccccc1,inhibition,[1],0.67%
Cc1cc(NC(=O)c2ccccc2)ncc1NC(=O)c1ccco1,inhibition,[1],5.34%
Cc1cc(NC(=O)c2ccco2)ncc1NC(=O)CCc1ccccc1,inhibition,[1],29.7% (active)
CC1CCCC(NC(=O)CCn2c(=S)oc3ccccc32)C1C (stereo unspecified),inhibition,[1],3.48%
Cc1ccc(-n2c(-c3nn(C)c(C)c3Cl)n[nH]c2=S)cc1,inhibition,[1],1.9%
CNC(=O)C1CC(=O)N(Cc2ccc3c(c2)OCO3)C(=Nc2ccc(F)cc2)S1 (stereo unspecified),inhibition,[1],-5.29%
CCNC(=O)C1CC(=O)N(Cc2ccc3c(c2)OCO3)C(=Nc2ccc(OCC)cc2)S1 (stereo unspecified),inhibition,[1],-1.35%
CCNC(=O)C1CC(=O)N(Cc2ccc3c(c2)OCO3)C(=Nc2ccc(F)cc2)S1 (stereo unspecified),inhibition,[1],27% (active)
COc1ccc(NC(=S)N2CCN(c3ncccn3)CC2)cc1,inhibition,[1],4.34%
CC1=CC(c2ccccc2)n2nnnc2N1 (stereo unspecified),inhibition,[1],-5.78%
c1ccc2c(c1)nc(N1CCOCC1)c1nncn12,inhibition,[1],4.1%
c1cnc(N2CCN(c3nc4ccccc4n4cnnc34)CC2)nc1,inhibition,[1],24.4% (active)
c1ccc(N2CCN(c3nc4ccccc4n4cnnc34)CC2)cc1,inhibition,[1],14.5%
Cc1cc(C)n(Cc2nc3ccccc3n2C)n1,inhibition,[1],-3.79%
CC(C)(C)[C@H]1C=C(C(=O)NC2CC2)O[C@@H](OCc2ccc(CO)cc2)C1,inhibition,[1],1.09%
NC(=O)c1sc(=S)n2c1[nH]c(=O)c1sccc12,inhibition,[1],17.2%
O=C(NC1CCCCC1)c1sc(=S)n2c1[nH]c(=O)c1ccccc12,inhibition,[1],0.76%
CCCCCNC(=O)c1ccc2c(=O)n(CC3CCCO3)c(=S)[nH]c2c1 (stereo unspecified),inhibition,[1],5.58%
Cc1ccc(CNC(=O)c2ccc3c(=O)[nH]c4c(C(=O)NCC5CCCO5)sc(=S)n4c3c2)cc1 (stereo unspecified),inhibition,[1],23%
CC(=O)NNC(=O)c1sc(=S)n(C)c1C,inhibition,[1],0.62%
O=C(NCc1ccccc1)c1sc(=S)n2c1[nH]c(=O)c1ccccc12,inhibition,[1],18.5%
O=C(NCC1CCCO1)c1sc(=S)n2c1[nH]c(=O)c1ccc(C(=O)N3CCCCC3)cc12 (stereo unspecified),inhibition,[1],20.2%
CCCCCNC(=O)c1ccc2c(=O)n(CC3CCCO3)c(=O)[nH]c2c1 (stereo unspecified),inhibition,[1],4.6%
Cc1cnc(NC(=O)CSc2nnc(C)n2N)s1,inhibition,[1],2.39%
Cc1oc2cc(O)cc(O)c2c(=O)c1-c1ccc2c(c1)OCCCO2,inhibition,[1],-10.6%
COc1ccc(C(=O)ON=C2CCN(c3ccc([N+](=O)[O-])cc3)CC2)cc1,inhibition,[1],4.56%
OCCC1CN(Cc2c(F)cccc2Cl)CCN1C1CCCC1 (stereo unspecified),inhibition,[1],-1.58%
COC(=O)C(=Nc1ccccc1)/C(C(=O)C(=O)N(C)c1ccccc1)=C(\O)c1ccccc1,inhibition,[1],16.3%
CCc1cccc(CC)c1NC(=O)c1ccc(-n2cncn2)nc1,inhibition,[1],3.55%
CCC(C)Nc1nc(OC(C(F)(F)F)C(F)(F)F)nc(OC(C(F)(F)F)C(F)(F)F)n1 (stereo unspecified),inhibition,[1],9.34%
CCOC(=O)C1=C(O)/C(=C/c2ccc(-c3ccccc3C(=O)O)o2)SC1=Nc1ccc(OC)cc1,inhibition,[1],26.2% (active)
CC(Cc1cccs1)NC(=S)Nc1ccc(Cl)c(Cl)c1 (stereo unspecified),inhibition,[1],-3.88%
O=C(O)CCCC(=O)Nc1cc([N+](=O)[O-])ccc1O,inhibition,[1],7.33%
NS(=O)(=O)c1ccc(CCNC(=O)c2ccc(S(=O)(=O)N3CCCCC3)cc2)cc1,inhibition,[1],15.2%
Cc1ccc([N+](=O)[O-])cc1NC(=O)Nc1ccc(S(N)(=O)=O)cc1,inhibition,[1],-7.81%
COc1ccc(-c2nc(C#N)c(NCCCN3CCOCC3)o2)cc1,inhibition,[1],27.7% (active)
CS(=O)(=O)NN1C(=O)c2ccccc2NC12CCCC2,inhibition,[1],6.27%
COc1ccccc1C(=O)NNC(=O)c1ccc(Cl)cc1,inhibition,[1],-4.03%
COc1ccc(NS(=O)(=O)c2cccc(Cl)c2)cc1S(=O)(=O)N1CCCCC1,inhibition,[1],1.83%
CCC(C)(C)NC(=O)C(c1ccc(C)o1)N(C(=O)c1csnn1)c1cccc(F)c1 (stereo unspecified),inhibition,[1],1.56%
O=C(CCNS(=O)(=O)c1cccc2nsnc12)NCc1ccco1,inhibition,[1],3.34%
O=C(Nc1ccc(C(F)(F)F)cc1)c1ccccc1Br,inhibition,[1],-2.21%
O=[N+]([O-])c1cc(S(=O)(=O)N2CCCC2)ccc1NCCCN1CCOCC1,inhibition,[1],4.04%
COc1ccccc1N=Cc1nc(-c2ccccc2)oc1OC(C)=O,inhibition,[1],19.1%
CC(C)(C)c1ccc(SCCc2ccccn2)cc1,inhibition,[1],0.53%
O=C1Nc2ccccc2C1=Nc1ccc(S(=O)(=O)Nc2nccs2)cc1,inhibition,[1],9.76%
Cc1ccc(CSCC(=O)N/N=C/c2sccc2C)cc1,inhibition,[1],-0.66%
